According to PubChem BioAssay AID1159580 (chemical genetic matrix, 2015):
The campaign covered roughly 5,500 compounds. About 2,000 (36%) were called active. Roughly 18% stayed inconclusive and do not appear here. Cut-off read from the data, not from the text of the source: active = normalized growth mostly below about 0.91 (no sharp cut-off); inconclusive = no clear call, values can overlap the other calls; inactive = mostly above about 0.92. The list shows a part of the results.

Assay: chemical genetic growth profiling, strain panel (AID 1159580);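 note: tested at 20 µM; growth read once vehicle control cultures reached saturation at 30 °C; 1 = growth at the plate median or of vehicle wells; lower values mean less growth of the strain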
Conditions: growth OD

Measured: normalized growth

CNC(=O)O/N=C\C(C)(C)SC
inactive: S. cerevisiae deletion strains, locus YJR043C, strain POL32, stronger effect = lower value 1.03 | S. cerevisiae deletion strains, locus YJR075W, strain HOC1, stronger effect = lower value 1.02 | S. cerevisiae deletion strains, locus YKL009W, strain mrt4, stronger effect = lower value 1.02 | S. cerevisiae deletion strains, locus YKL068W, stronger effect = lower value 0.998 | S. cerevisiae deletion strains, locus YKL085W, strain MDH1 (second series), stronger effect = lower value 0.996 | S. cerevisiae deletion strains, locus YKL085W, strain MDH1, stronger effect = lower value 0.996 | S. cerevisiae deletion strains, locus YKL160W, strain elf1, stronger effect = lower value 1 | S. cerevisiae deletion strains, locus YKL190W, strain CNB1, stronger effect = lower value 0.991 | S. cerevisiae deletion strains, locus YKR001C, strain vps1, stronger effect = lower value 1.01 | S. cerevisiae deletion strains, locus YKR026C, strain gcn3, stronger effect = lower value 1 | S. cerevisiae deletion strains, locus YKR091W, strain srl3, stronger effect = lower value 1 | S. cerevisiae deletion strains, locus YLL001W, strain dnm1, stronger effect = lower value 0.988 | S. cerevisiae deletion strains, locus YLL026W, stronger effect = lower value 0.997 | S. cerevisiae deletion strains, locus YLL041C, strain sdh2, stronger effect = lower value 1 | S. cerevisiae deletion strains, locus YLR027C, strain aat2, stronger effect = lower value 1.01 | S. cerevisiae deletion strains, locus YLR039C, strain RIC1, stronger effect = lower value 1.02 | S. cerevisiae deletion strains, locus YLR058C, strain SHM2, stronger effect = lower value 1.01 | S. cerevisiae deletion strains, locus YLR102C, strain apc9, stronger effect = lower value 0.986 | S. cerevisiae deletion strains, locus YLR221C, strain rsa3, stronger effect = lower value 1.01 | S. cerevisiae deletion strains, locus YLR258W, strain gsy2, stronger effect = lower value 0.996 | S. cerevisiae deletion strains, locus YLR262C, strain YPT6 (second series), stronger effect = lower value 1.01 | S. cerevisiae deletion strains, locus YLR262C, strain YPT6, stronger effect = lower value 1.06 | S. cerevisiae deletion strains, locus YLR268W, strain sec22, stronger effect = lower value 0.991 | S. cerevisiae deletion strains, locus YLR320W, strain mms22, stronger effect = lower value 0.999 | S. cerevisiae deletion strains, locus YLR330W, strain CHS5, stronger effect = lower value 1.01 | S. cerevisiae deletion strains, locus YLR342W, strain FKS1 (second series), stronger effect = lower value 1 | S. cerevisiae deletion strains, locus YLR342W, strain FKS1, stronger effect = lower value 1 | S. cerevisiae deletion strains, locus YLR357W, strain rsc2, stronger effect = lower value 0.986 | S. cerevisiae deletion strains, locus YLR370C, strain arc18, stronger effect = lower value 1.01 | S. cerevisiae deletion strains, locus YLR371W, strain rom2, stronger effect = lower value 0.978 | S. cerevisiae deletion strains, locus YLR384C, strain iki3, stronger effect = lower value 0.991 | S. cerevisiae deletion strains, locus YLR418C, strain cdc73, stronger effect = lower value 1.01 | S. cerevisiae deletion strains, locus YML016C, strain PPZ1, stronger effect = lower value 1.01 | S. cerevisiae deletion strains, locus YML032C, strain rad52, stronger effect = lower value 0.993 | S. cerevisiae deletion strains, locus YML120C, strain ndi1, stronger effect = lower value 1.01 | S. cerevisiae deletion strains, locus YML124C, strain tub3, stronger effect = lower value 0.996 | S. cerevisiae deletion strains, locus YMR058W, strain fet3, stronger effect = lower value 1.01 | S. cerevisiae deletion strains, locus YMR078C, strain ctf18, stronger effect = lower value 0.992 | S. cerevisiae deletion strains, locus YMR125W, strain sto1, stronger effect = lower value 0.996 | S. cerevisiae deletion strains, locus YMR129W, stronger effect = lower value 1.01 | S. cerevisiae deletion strains, locus YMR205C, strain PFK2, stronger effect = lower value 0.975 | S. cerevisiae deletion strains, locus YMR223W, strain ubp8, stronger effect = lower value 0.995 | S. cerevisiae deletion strains, locus YMR231W, strain pep5, stronger effect = lower value 1 | S. cerevisiae deletion strains, locus YMR263W, strain SAP30, stronger effect = lower value 1.01 | S. cerevisiae deletion strains, locus YMR307W, strain GAS1, stronger effect = lower value 1.02 | S. cerevisiae deletion strains, locus YNL067W, strain RPL9B, stronger effect = lower value 1.01 | S. cerevisiae deletion strains, locus YNL071W, strain lat1, stronger effect = lower value 1.01 | S. cerevisiae deletion strains, locus YNL128W, strain TEP1, stronger effect = lower value 1.01 | S. cerevisiae deletion strains, locus YNL153C, strain GIM3, stronger effect = lower value 1 | S. cerevisiae deletion strains, locus YNL209W, strain ssb2, stronger effect = lower value 1.01 | S. cerevisiae deletion strains, locus YNL233W, strain BNI4, stronger effect = lower value 1.02 | S. cerevisiae deletion strains, locus YNL248C, strain rpa49, stronger effect = lower value 0.992 | S. cerevisiae deletion strains, locus YNL250W, strain rad50, stronger effect = lower value 0.989 | S. cerevisiae deletion strains, locus YNL271C, strain bni1, stronger effect = lower value 0.992 | S. cerevisiae deletion strains, locus YNL298W, strain CLA4, stronger effect = lower value 0.983 | S. cerevisiae deletion strains, locus YNL307C, strain MCK1, stronger effect = lower value 0.989 | S. cerevisiae deletion strains, locus YNL322C, strain KRE1 (second series), stronger effect = lower value 0.999 | S. cerevisiae deletion strains, locus YNL322C, strain KRE1, stronger effect = lower value 1.01 | S. cerevisiae deletion strains, locus YNR049C, strain mso1, stronger effect = lower value 1 | S. cerevisiae deletion strains, locus YNR052C, strain pop2, stronger effect = lower value 0.987 | S. cerevisiae deletion strains, locus YOL006C, strain TOP1, stronger effect = lower value 1.1 | S. cerevisiae deletion strains, locus YOL012C, strain htz1 0.971 | S. cerevisiae deletion strains, locus YOL147C, strain pex11, stronger effect = lower value 0.981 | S. cerevisiae deletion strains, locus YOR001W, strain rrp6, stronger effect = lower value 1.01 | S. cerevisiae deletion strains, locus YOR061W, strain CKA2, stronger effect = lower value 1 | S. cerevisiae deletion strains, locus YOR069W, strain VPS5, stronger effect = lower value 0.998 | S. cerevisiae deletion strains, locus YOR070C, strain gyp1, stronger effect = lower value 1 | S. cerevisiae deletion strains, locus YOR080W, strain dia2, stronger effect = lower value 0.996 | S. cerevisiae deletion strains, locus YOR083W, strain WHI5, stronger effect = lower value 0.999 | S. cerevisiae deletion strains, locus YOR106W, strain vam3, stronger effect = lower value 0.996 | S. cerevisiae deletion strains, locus YOR136W, strain idh2, stronger effect = lower value 1.01 | S. cerevisiae deletion strains, locus YOR144C, strain elg1, stronger effect = lower value 0.983 | S. cerevisiae deletion strains, locus YOR184W, strain ser1, stronger effect = lower value 1 | S. cerevisiae deletion strains, locus YOR265W, strain rbl2, stronger effect = lower value 1.03 | S. cerevisiae deletion strains, locus YOR270C, strain vph1, stronger effect = lower value 1 | S. cerevisiae deletion strains, locus YOR290C, strain snf2, stronger effect = lower value 0.994 | S. cerevisiae deletion strains, locus YOR316C, strain cot1, stronger effect = lower value 0.987 | S. cerevisiae deletion strains, locus YPL051W, strain arl3, stronger effect = lower value 1 | S. cerevisiae deletion strains, locus YPL055C, strain LGE1, stronger effect = lower value 1.05 | S. cerevisiae deletion strains, locus YPL078C, strain atp4, stronger effect = lower value 1 | S. cerevisiae deletion strains, locus YPL106C, strain sse1, stronger effect = lower value 0.996 | S. cerevisiae deletion strains, locus YPL240C, strain hsp82, stronger effect = lower value 1.01 | S. cerevisiae deletion strains, locus YPL241C, strain CIN2, stronger effect = lower value 0.999 | S. cerevisiae deletion strains, locus YPR119W, strain clb2, stronger effect = lower value 0.986 | S. cerevisiae deletion strains, locus YPR141C, strain kar3, stronger effect = lower value 0.996 | S. cerevisiae deletion strains, locus YPR163C, strain tif3, stronger effect = lower value 0.983 | S. cerevisiae deletion strains, locus YPR167C, strain met16, stronger effect = lower value 0.99 | S. cerevisiae deletion strains, strain wtn01, stronger effect = lower value 0.997 | S. cerevisiae strains, strain wild type, stronger effect = lower value 1
